Measurements reported in ChEMBL document CHEMBL2218924, “A broad activity screen in support of a chemogenomic map for kinase signalling research and drug discovery” (Biochem J, 2013).

Molecular target: Activated CDC42 kinase 1 (Homo sapiens) (UniProt Q07912)
Settings: at 10 µM

Sequence of Activated CDC42 kinase 1 (Homo sapiens) (Q07912 whole entry, looked up): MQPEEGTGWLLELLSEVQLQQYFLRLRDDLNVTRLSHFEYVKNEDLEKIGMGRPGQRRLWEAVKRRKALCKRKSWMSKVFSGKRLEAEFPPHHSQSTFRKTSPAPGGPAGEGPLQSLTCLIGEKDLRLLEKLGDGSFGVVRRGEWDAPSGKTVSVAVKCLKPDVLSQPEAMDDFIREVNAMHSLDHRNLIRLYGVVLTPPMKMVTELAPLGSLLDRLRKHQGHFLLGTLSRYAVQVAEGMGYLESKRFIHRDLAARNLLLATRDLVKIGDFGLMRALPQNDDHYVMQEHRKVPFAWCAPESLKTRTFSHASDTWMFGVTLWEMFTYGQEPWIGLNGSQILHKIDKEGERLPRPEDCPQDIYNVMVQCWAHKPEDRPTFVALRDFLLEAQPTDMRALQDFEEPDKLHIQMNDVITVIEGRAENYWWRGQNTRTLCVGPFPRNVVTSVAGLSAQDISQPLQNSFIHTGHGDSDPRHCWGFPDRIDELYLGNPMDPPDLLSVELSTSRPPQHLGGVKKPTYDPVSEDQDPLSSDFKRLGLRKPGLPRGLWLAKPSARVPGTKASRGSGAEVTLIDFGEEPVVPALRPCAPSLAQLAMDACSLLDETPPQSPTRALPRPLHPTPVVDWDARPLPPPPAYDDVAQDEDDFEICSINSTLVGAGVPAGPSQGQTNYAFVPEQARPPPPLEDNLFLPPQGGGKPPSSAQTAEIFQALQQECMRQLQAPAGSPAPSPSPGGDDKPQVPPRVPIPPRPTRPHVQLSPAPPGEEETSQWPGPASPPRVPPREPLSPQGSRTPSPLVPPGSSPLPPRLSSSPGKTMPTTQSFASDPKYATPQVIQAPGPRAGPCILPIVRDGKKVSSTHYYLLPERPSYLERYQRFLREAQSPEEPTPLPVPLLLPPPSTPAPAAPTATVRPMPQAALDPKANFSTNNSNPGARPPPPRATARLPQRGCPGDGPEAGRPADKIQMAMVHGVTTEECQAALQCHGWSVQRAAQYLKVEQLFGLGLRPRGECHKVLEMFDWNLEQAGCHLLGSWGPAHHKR

In order of rising residual activity:
1. COC(=O)[C@@]1(O)C[C@H]2O[C@]1(C)n1c3ccccc3c3c4c(c5c6ccccc6n2c5c31)C(=O)NC4  0%
2. CCn1cnc2c(Nc3cccc(Cl)c3)nc(N[C@@H]3CCCC[C@@H]3N)nc21  4%
3. COc1cc2ncnc(Nc3ccc(OCc4ccccc4)cc3)c2cc1OC  10%
4. O=C1NC(=O)c2c1c1c3ccccc3n3c1c1c2c2ccccc2n1C1CCC3O1  13%
5. CC(C)[C@H](CO)Nc1nc(Nc2cccc(Cl)c2)c2ncn(C(C)C)c2n1  14%
6. O=C1Nc2ccc3ncsc3c2/C1=C/c1c[nH]cn1  17%
7. c1cc(-c2cnn3cc(-c4ccc(OCCN5CCCCC5)cc4)cnc23)ccn1  18%
8. C[S+]([O-])c1ccc(-c2nc(-c3ccc(F)cc3)c(-c3ccncc3)[nH]2)cc1 (stereo unspecified)  39%
9. COc1ccc2c(c1)/C(=C/c1cnc[nH]1)C(=O)N2  44%
10. COc1cc(OC)c(/C=C2\C(=O)Nc3ccccc32)c(OC)c1  56%
11. COc1ccc2c(c[n+](C)c3c4cc5c(cc4ccc23)OCO5)c1OC  68%
12. O=[N+]([O-])/C=C/c1ccc2c(c1)OCO2  69%
13. CCc1nc(-c2ccc(OC)cc2)[nH]c1-c1ccncc1  69%
14. N/C(=N\[N+](=O)[O-])N/N=C\c1ccc(-c2cccc([N+](=O)[O-])c2)o1  71%
15. CC(C)(C)c1cc(C=C(C#N)C#N)cc(Br)c1O  73%
16. O=c1[nH]c2ccccc2n1C1CCN(Cc2ccc(-c3nc4cc5[nH]cnc5cc4nc3-c3ccccc3)cc2)CC1  77%
17. O=C1c2ccccc2-c2nc3nnnn3nc21  80%

Molecular target: ALK tyrosine kinase receptor (Homo sapiens) (UniProt Q9UM73)
Settings: at 1 µM

Sequence of ALK tyrosine kinase receptor (Homo sapiens) (Q9UM73 19-1620 limits assumed): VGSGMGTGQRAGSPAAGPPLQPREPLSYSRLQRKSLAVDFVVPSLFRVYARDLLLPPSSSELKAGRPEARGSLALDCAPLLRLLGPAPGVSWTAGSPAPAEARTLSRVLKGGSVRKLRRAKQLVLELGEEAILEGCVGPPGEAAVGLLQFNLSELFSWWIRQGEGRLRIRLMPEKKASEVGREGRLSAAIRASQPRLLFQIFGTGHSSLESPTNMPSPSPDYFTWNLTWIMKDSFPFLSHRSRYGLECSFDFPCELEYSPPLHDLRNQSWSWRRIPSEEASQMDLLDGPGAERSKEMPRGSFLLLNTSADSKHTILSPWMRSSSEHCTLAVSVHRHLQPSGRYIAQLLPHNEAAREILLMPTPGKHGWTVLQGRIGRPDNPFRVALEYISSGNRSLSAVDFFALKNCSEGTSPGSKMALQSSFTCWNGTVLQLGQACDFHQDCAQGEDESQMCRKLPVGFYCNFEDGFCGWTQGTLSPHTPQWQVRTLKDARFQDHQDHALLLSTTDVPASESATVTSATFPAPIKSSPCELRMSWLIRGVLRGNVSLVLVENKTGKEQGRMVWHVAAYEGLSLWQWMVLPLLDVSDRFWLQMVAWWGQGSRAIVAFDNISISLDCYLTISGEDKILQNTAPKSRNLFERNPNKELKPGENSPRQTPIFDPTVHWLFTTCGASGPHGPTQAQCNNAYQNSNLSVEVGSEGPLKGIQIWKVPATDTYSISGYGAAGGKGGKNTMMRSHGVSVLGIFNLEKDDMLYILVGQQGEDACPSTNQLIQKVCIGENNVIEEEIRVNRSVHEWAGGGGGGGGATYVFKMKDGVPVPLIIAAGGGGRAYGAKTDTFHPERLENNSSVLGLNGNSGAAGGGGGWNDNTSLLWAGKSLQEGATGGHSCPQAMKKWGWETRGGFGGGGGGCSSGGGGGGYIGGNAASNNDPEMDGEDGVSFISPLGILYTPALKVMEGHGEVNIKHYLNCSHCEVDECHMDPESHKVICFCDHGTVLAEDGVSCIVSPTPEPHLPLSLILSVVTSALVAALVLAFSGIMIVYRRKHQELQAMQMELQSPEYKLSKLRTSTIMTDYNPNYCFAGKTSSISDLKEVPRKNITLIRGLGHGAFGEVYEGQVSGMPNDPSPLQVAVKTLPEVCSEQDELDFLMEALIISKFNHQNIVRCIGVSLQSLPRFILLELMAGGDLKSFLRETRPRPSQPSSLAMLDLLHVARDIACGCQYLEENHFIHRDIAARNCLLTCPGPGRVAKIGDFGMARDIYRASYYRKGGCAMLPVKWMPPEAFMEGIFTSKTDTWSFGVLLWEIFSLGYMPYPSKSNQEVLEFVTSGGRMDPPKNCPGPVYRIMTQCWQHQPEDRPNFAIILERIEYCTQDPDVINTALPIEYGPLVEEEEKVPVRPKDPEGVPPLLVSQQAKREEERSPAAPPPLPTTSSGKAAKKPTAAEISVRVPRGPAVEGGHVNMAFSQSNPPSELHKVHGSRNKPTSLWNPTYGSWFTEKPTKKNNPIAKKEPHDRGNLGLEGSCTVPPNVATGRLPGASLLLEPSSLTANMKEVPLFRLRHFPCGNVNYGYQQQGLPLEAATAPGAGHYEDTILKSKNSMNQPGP

In order of falling residual activity:
1. C[S+]([O-])c1ccc(-c2nc(-c3ccc(F)cc3)c(-c3ccncc3)[nH]2)cc1 (stereo unspecified)  122%
2. O=c1[nH]c2ccccc2n1C1CCN(Cc2ccc(-c3nc4cc5[nH]cnc5cc4nc3-c3ccccc3)cc2)CC1  90%
3. COc1cc(OC)c(/C=C2\C(=O)Nc3ccccc32)c(OC)c1  89%
4. COc1cc2ncnc(Nc3ccc(OCc4ccccc4)cc3)c2cc1OC  86%
5. N/C(=N\[N+](=O)[O-])N/N=C\c1ccc(-c2cccc([N+](=O)[O-])c2)o1  85%
6. O=[N+]([O-])/C=C/c1ccc2c(c1)OCO2  84%
7. CCn1cnc2c(Nc3cccc(Cl)c3)nc(N[C@@H]3CCCC[C@@H]3N)nc21  82%
8. O=C1NC(=O)c2c1c1c3ccccc3n3c1c1c2c2ccccc2n1C1CCC3O1  81%
9. c1cc(-c2cnn3cc(-c4ccc(OCCN5CCCCC5)cc4)cnc23)ccn1  76%
10. O=C1Nc2ccc3ncsc3c2/C1=C/c1c[nH]cn1  72%
11. CC(C)[C@H](CO)Nc1nc(Nc2cccc(Cl)c2)c2ncn(C(C)C)c2n1  71%
12. COc1ccc2c(c1)/C(=C/c1cnc[nH]1)C(=O)N2  63%
13. COC(=O)[C@@]1(O)C[C@H]2O[C@]1(C)n1c3ccccc3c3c4c(c5c6ccccc6n2c5c31)C(=O)NC4  10%
14. CN[C@@H]1C[C@H]2O[C@@](C)([C@@H]1OC)n1c3ccccc3c3c4c(c5c6ccccc6n2c5c31)C(=O)NC4  0%

Molecular target: ALK tyrosine kinase receptor (Homo sapiens) (UniProt Q9UM73)
Settings: at 10 µM

In order of falling residual activity:
1. O=[N+]([O-])/C=C/c1ccc2c(c1)OCO2  101%
2. C[S+]([O-])c1ccc(-c2nc(-c3ccc(F)cc3)c(-c3ccncc3)[nH]2)cc1 (stereo unspecified)  93%
3. COc1ccc2c(c1)/C(=C/c1cnc[nH]1)C(=O)N2  81%
4. O=C1NC(=O)c2c1c1c3ccccc3n3c1c1c2c2ccccc2n1C1CCC3O1  79%
5. COc1cc2ncnc(Nc3ccc(OCc4ccccc4)cc3)c2cc1OC  76%
6. COc1cc(OC)c(/C=C2\C(=O)Nc3ccccc32)c(OC)c1  75%
7. N/C(=N\[N+](=O)[O-])N/N=C\c1ccc(-c2cccc([N+](=O)[O-])c2)o1  69%
8. COc1ccc2c(c[n+](C)c3c4cc5c(cc4ccc23)OCO5)c1OC  65%
9. O=c1[nH]c2ccccc2n1C1CCN(Cc2ccc(-c3nc4cc5[nH]cnc5cc4nc3-c3ccccc3)cc2)CC1  63%
10. c1cc(-c2cnn3cc(-c4ccc(OCCN5CCCCC5)cc4)cnc23)ccn1  61%
11. O=C1Nc2ccc3ncsc3c2/C1=C/c1c[nH]cn1  57%
12. CCn1cnc2c(Nc3cccc(Cl)c3)nc(N[C@@H]3CCCC[C@@H]3N)nc21  34%
13. CC(C)[C@H](CO)Nc1nc(Nc2cccc(Cl)c2)c2ncn(C(C)C)c2n1  26%
14. CN[C@@H]1C[C@H]2O[C@@](C)([C@@H]1OC)n1c3ccccc3c3c4c(c5c6ccccc6n2c5c31)C(=O)NC4  1%
15. COC(=O)[C@@]1(O)C[C@H]2O[C@]1(C)n1c3ccccc3c3c4c(c5c6ccccc6n2c5c31)C(=O)NC4  1%
